What all share (parameters): species or system human, MV4-11 + K-562 + COLO205 + SK-N-BE2 + OVCAR-8
One experiment has as its system MAPK10. Conditions: read-out: apparent Kd, n = 1.
A further experiment concerns MAPK14. Particulars: read-out: apparent Kd, n = 1.
A further experiment relates to MAPK9. Particulars: read-out: apparent Kd, n = 1.
Another experiment concerns MAPKAPK2. Conditions: read-out: apparent Kd, n = 1.
The next experiment has as its system NLK. Conditions: read-out: apparent Kd, n = 1.
Another experiment has as its system NQO1. Conditions: read-out: apparent Kd, n = 1.
The test system of a further experiment is MAP3K6. Particulars: read-out: apparent Kd; compound concentrations: 100 nM and 1000 nM (sheet 'Samples'), CATDS: 0.469017197153689; n = 1.
A further experiment relates to MAPK11. Particulars: read-out: apparent Kd, n = 1.
Another experiment has as its system MAP3K1. Conditions: read-out: apparent Kd; compound concentrations: 100 nM and 1000 nM (sheet 'Samples'), CATDS: 0.38790530075406598; n = 1.
The test system of a further experiment is PLK1. Conditions: read-out: apparent Kd; compound concentrations: 100 nM and 1000 nM (sheet 'Samples'), CATDS: 0.48589470973507998; n = 1.
The next experiment deals with SLK. Conditions: read-out: apparent Kd; compound concentrations: 100 nM and 1000 nM (sheet 'Samples'), CATDS: 0.160364449090587; n = 1.
The next experiment relates to STK10. Conditions: read-out: apparent Kd; compound concentrations: 100 nM and 1000 nM (sheet 'Samples'), CATDS: 0.19500034290566101; n = 1.
Another experiment deals with MAP2K5. Conditions: read-out: apparent Kd; compound concentrations:100 nM and 1000 nM (sheet 'Samples'); n = 1.
In another experiment the test system is RIPK2. Particulars: read-out: apparent Kd; compound concentrations:100 nM and 1000 nM (sheet 'Samples'); n = 1.
In a further experiment the test system is MAP2K1. Conditions: read-out: apparent Kd; compound concentrations:100 nM and 1000 nM (sheet 'Samples'); n = 1.
Another experiment deals with MAP2K2. Particulars: read-out: apparent Kd; compound concentrations:100 nM and 1000 nM (sheet 'Samples'); n = 1.
Another experiment concerns PIK3CB. Conditions: read-out: apparent Kd; compound concentrations:100 nM and 1000 nM (sheet 'Samples'); n = 1.
Another experiment relates to PIK3CD. Particulars: read-out: apparent Kd, compound concentrations: 100 nM and 1000 nM (sheet 'Samples'), n = 1.
The subject of the next experiment is JAK2. Conditions: read-out: apparent Kd, n = 1.
Another experiment has as its system PIM2. Particulars: read-out: apparent Kd; compound concentrations:100 nM and 1000 nM (sheet 'Samples'); n = 1.
The test system of another experiment is MAPK8. Particulars: read-out: apparent Kd; compound concentrations:100 nM and 1000 nM (sheet 'Samples'); n = 1.
Another experiment relates to PIP4K2C. Particulars: read-out: apparent Kd; compound concentrations:100 nM and 1000 nM (sheet 'Samples'); n = 1.
The test system of the next experiment is OPA1. Particulars: read-out: apparent Kd; compound concentrations:100 nM and 1000 nM (sheet 'Samples'); n = 1.
For another experiment, the system named is PRKD1. Particulars: read-out: apparent Kd; compound concentrations:100 nM and 1000 nM (sheet 'Samples'); n = 1.
Another experiment deals with MYLK3. Conditions: read-out: apparent Kd; compound concentrations: 100 nM and 1000 nM (sheet 'Samples'), CATDS: 0.35775008511520401; n = 1.
The subject of a further experiment is T1, T10.
T1 construct: gene NAT10
Particulars: read-out: apparent Kd; compound concentrations: 100 nM and 1000 nM (sheet 'Samples'), CATDS: 0.30543908388735203; n = 1.

For another experiment, the system named is TTK. Conditions: read-out: apparent Kd; compound concentrations: 100 nM and 1000 nM (sheet 'Samples'), CATDS: 0.34120640497056598; n = 1.
For the next experiment, the system named is PBK. Conditions: read-out: apparent Kd; compound concentrations: 100 nM and 1000 nM (sheet 'Samples'), CATDS: 0.354579243895072; n = 1.
The mark [1] stands for this setting: compound concentrations:100 nM and 1000 nM (sheet 'Samples').

Each structure is given as a SMILES string. Like-named read-outs stand apart in the source and are kept apart here.

As to `Cn1c(=O)c(Sc2ccccc2F)cc2cnc(NC3CCOCC3)nc21` [RO4944065-000], the potency estimated from few doses with MAPK10 (compound concentrations: 100 nM and 1000 nM (sheet 'Samples'), CATDS: 0.25998811221784501) was 524 nM; with MAPK14 (compound concentrations: 100 nM and 1000 nM (sheet 'Samples'), CATDS: 0.14533669978761299), 1580 nM; in the experiment with MAPK9 (compound concentrations: 100 nM and 1000 nM (sheet 'Samples'), CATDS: 0.21193161628333601) it was 732 nM; in the experiment with MAPKAPK2 (compound concentrations: 100 nM and 1000 nM (sheet 'Samples'), CATDS: 0.161840015907707) it was 1230 nM; in the experiment with NLK (compound concentrations: 100 nM and 1000 nM (sheet 'Samples'), CATDS: 0.13689405577896799) it was 1840 nM; in the experiment with NQO1 (compound concentrations: 100 nM and 1000 nM (sheet 'Samples'), CATDS: 0.141428074132052) it was 1690 nM.

Take `Cl.Nc1c(C(=O)c2cccc(-c3ccncc3)c2)cnn1-c1ccc(F)cc1` [RO1165037-001]: the potency estimated from few doses with MAP3K6 is 1810 nM; in the experiment with MAPK11 (compound concentrations: 100 nM and 1000 nM (sheet 'Samples'), CATDS: 0.53536571927793597) it was 1390 nM.

Take `C[C@@H](Oc1cc(-n2cnc3cc(-c4ccnc(NCCS(C)(=O)=O)c4)ccc32)sc1C(N)=O)c1ccccc1Cl` [GSK907232A]: the potency estimated from few doses in the experiment with MAP3K1 is 80.6 nM; in the experiment with PLK1 it was 53.6 nM; in the experiment with SLK it was 1330 nM; in the experiment with STK10 it was 534 nM.

`CN(C)c1cc2c(Nc3ccc4c(cnn4Cc4ccccc4)c3)ncnc2cn1` [GW282974X]: the potency estimated from few doses was 1470 nM in the experiment with MAP2K5 and 989 nM in the experiment on RIPK2.

For `CCOc1cc(N2CCC(O)CC2)ccc1Nc1ncc2c(n1)N(C)c1ccccc1C(=O)N2C` [XMD8-92], the potency estimated from few doses in the experiment on MAP2K1 was 1780 nM.

For the molecule `Cc1c(Cn2c(C)nn3c(=O)cc(N4CCOC(C)C4)nc23)cccc1C(F)(F)F` (stereo not shown) [GSK2344444A], the potency estimated from few doses in the experiment with MAP2K1 is 2250 nM; in the experiment with MAP2K2, 1810 nM; in the experiment on NQO1 (setting [1]) it was 1560 nM; in the experiment on PIK3CB, 13.4 nM; with PIK3CD (CATDS: 0.441724722045092) it was 20 nM.

Consider `Cl.Cn1c(=O)c(Oc2ccc(F)cc2F)cc2cnc(NC(CO)CO)nc21` [RO3310123-001], for which the potency estimated from few doses was 1500 nM with MAPK10 (compound concentrations: 100 nM and 1000 nM (sheet 'Samples'), CATDS: 0.34863308961168299); 106 nM in the experiment on MAPK14 (compound concentrations: 100 nM and 1000 nM (sheet 'Samples'), CATDS: 0.88366158604644096).

Turning to `CC(=O)N[C@@H](Cc1ccc(OP(=O)(O)O)cc1)C(=O)N[C@H]1CCC(=O)N2CCC[C@@H](C(=O)NCc3ccccc3)N2C1=O` [RO0324253-000], the potency estimated from few doses with JAK2 (setting [1]) was 712 nM; with PIM2, 1770 nM.

Take `Cl.Nc1c(C(=O)c2cccc(C#CCN3CCOCC3)c2)cnn1-c1ccc(F)cc1` [RO1153320-001]: the potency estimated from few doses was 815 nM with JAK2 (compound concentrations: 100 nM and 1000 nM (sheet 'Samples'), CATDS: 0.47869568713999899); 682 nM in the experiment on MAPK11 (compound concentrations: 100 nM and 1000 nM (sheet 'Samples'), CATDS: 0.52328893159992096).

In the case of `CS(=O)(=O)CCCn1c(=O)c(Oc2ccc(F)cc2F)cc2cnc(NC3CCOCC3)nc21` [RO5033700-000], the potency estimated from few doses in the experiment on MAPK10 (setting [1]) was 93.9 nM; with MAPK11 (setting [1]) it was 630 nM; with MAPK14 (setting [1]), 7.7 nM; in the experiment with MAPK8, 466 nM; in the experiment on MAPK9 (setting [1]), 110 nM; in the experiment with NLK (setting [1]) it was 202 nM. For the same molecule, the potency estimated from few doses with PIP4K2C was 796 nM.

On to `FC(F)(F)c1ccc(-c2nn3ncccc3c2-c2ccnc(Nc3cccc(C(F)(F)F)c3)n2)cc1` [GW828205X], for which the values for the potency estimated from few doses in the experiment on OPA1 and in the experiment with PRKD1 were 1630 nM and 1820 nM, respectively.

For `CC(=O)N1CCC(Nc2ncc3cc(Oc4ccc(F)cc4F)c(=O)n(C)c3n2)CC1` [RO5043011-000], the potency estimated from few doses in the experiment with MAPK14 (compound concentrations: 100 nM and 1000 nM (sheet 'Samples'), CATDS: 0.40238945157455502) was 40.9 nM; with MAPKAPK2 (setting [1]) it was 14.2 nM.

As to `COc1ccc(-c2oc3ncnc(N)c3c2-c2ccc(NC(=O)Nc3cc(C(F)(F)F)ccc3F)cc2)cc1.Cl` [GW768505A], the potency estimated from few doses was 1430 nM in the experiment on MYLK3, 1970 nM in the experiment with T10 and 1570 nM in the experiment with TTK.

For the molecule `Cl.Cl.Cl.N#Cc1ccc(CCNc2nccc(-c3cccc(CN4CCNCC4)c3)n2)cc1.N#Cc1ccc(CCNc2nccc(-c3cccc(CN4CCNCC4)c3)n2)cc1` [GSK2137462A], the potency estimated from few doses is 1350 nM with PBK and 134 nM with PIK3CD (CATDS: 0.84763293051447697).

With `COC(=O)c1c(-c2ccccc2)c2cc(Br)ccc2c(=O)n1Cc1ccc(S(C)(=O)=O)cc1` [TPKI-100], the potency estimated from few doses in the experiment on MAPK9 (compound concentrations: 100 nM and 1000 nM (sheet 'Samples'), CATDS: 1) is 1460 nM.

The record behind these values is article PMC11062922 (Nature Chemical Biology, 2023).
